Source: PubChem BioAssay (National Center for Advancing Translational Sciences (NCATS))
AMA1-RON2 inh: disrupts binding of P. falciparum AMA1 to RON2 | AlphaScreen AMA1-biotinylated RON2 peptide binding | Potency, µM (series often up to 58.2 µM), hits mostly inhibitors | actives 0.2% (n = 360,000); also: nearly all actives have a fitted effect of over 45% in size
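AMA1 (3D7) with his tag at 25 nM final met compounds first, then biotinylated RON2 peptide at 25 nM; detection used donor plus acceptor beads, 10 µg/mL apiece, read by AlphaScreen after 30 min at room temperature.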
Pf growth 48h: P. falciparum growth inhibition at 48 hours (one generation); P. falciparum luciferase growth in erythrocytes, 48 h; Potency, µM (top dose mostly 28.7 µM), usual class: inhibitors; actives 5.9% (n = 310,000)
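Here the parasites carry a stable luciferase gene and grow inside erythrocytes in Albumax-based RPMI medium with compound for one erythrocytic cycle. Activity is scored as loss of luminescent signal.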
SARS PLP yeast: SARS-CoV PLP inhibition in yeast; S. cerevisiae expressing SARS-CoV PLpro, growth rescue; Potency, µM (highest dose often 32.9 µM), hits mostly activators; actives 0.19% (n = 330,000); calls by dose curve; also: nearly all actives have a fitted effect of over 55% in size
Pf growth 96h: P. falciparum growth inhibition at 96 hours. P. falciparum luciferase reporter growth, 96 h. Potency, µM (series often up to 28.7 µM), hits mostly inhibitors. actives 6.9% (n = 320,000)
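Two parasite generations (96 h, 37 C, 5% CO2) of compound exposure in infected erythrocytes (0.05% parasitemia, 2% hematocrit). Luciferase-reporter P. falciparum; decreased luminescence indicates inhibited growth, aimed at apicoplast-acting delayed death.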
Of the large screens only hits and unclear results are named; the others gave an inactive call. This is a sample that favours compounds with a hit; in the whole collection about 9.4% have one here. Unless noted, calls follow the shape of the dose curve; as a rule, active = well fitted curve in the direction sought with a large enough effect; inconclusive = small, poorly fitted or top-dose-only effect, or another doubt; inactive = no such curve, though single readings can be large; an effect the other way counts as inactive or inconclusive.

Cc1cccc(C)c1NC(=O)COC(=O)CN1C(=O)C2CCCCC2C1=O (stereo not given)	none
Cc1ccc(NC(=O)c2sc(Cl)nc2-c2ccccc2)cc1	none (no result: Pf growth 96h)
CCC(=O)N(CCC(c1ccco1)c1ccccc1OC)Cc1cccs1 (stereo not given)	Pf growth 96h 10µM (no result: Pf growth 48h)
CCOC(=O)N1CCC(NC(=O)c2ccc3c(c2)N(Cc2ccc(F)cc2)CCS3)CC1	Pf growth 48h 4.65µM, Pf growth 96h inconclusive
Cc1nnc2c(NCC(C)c3ccccc3)nc3ccccc3n12 (stereo not given)	Pf growth 48h inconclusive, Pf growth 96h inconclusive
COC(=O)[C@]1(C)CCC[C@@]2(C)C3CC[C@@]4(C)C[C@]3(CCC21)CC(=O)N4Cc1ccc(OC)cc1 (stereo not given in full)	Pf growth 48h 1.7µM, Pf growth 96h 1.5µM
CCOC(=O)c1nnn(-c2nn3nnnc3c3ccccc23)c1C	Pf growth 48h 0.93µM
COc1ccc(Cl)cc1NC(=O)c1cnc2n(c1=O)CCS2	none
CC(C)C[C@H](NC(=O)c1nc[nH]c1C(=O)NCc1ccc(CNC(=O)OC(C)(C)C)cc1)C(=O)OC(C)(C)C	Pf growth 48h inconclusive, Pf growth 96h inconclusive
CN1CCC(=C2c3ccccc3CCc3sccc32)CC1	Pf growth 48h 15.1µM
COc1ccc(OC)c(NC(=O)c2cnc(Nc3ccccc3OC)c3ccccc23)c1	Pf growth 48h 10µM
COc1ccc(C(=O)NC2CCC(O)CC2)cc1S(=O)(=O)NCc1ccc(Cl)cc1 (stereo not given)	Pf growth 48h 13.1µM, Pf growth 96h inconclusive
Cn1c(C(=O)N2CCC(C(=O)N3CCOCC3)CC2)cc2sccc21	Pf growth 96h 11.7µM
O=C(Nc1ccc2c(c1)OCO2)c1ccc(Br)s1	Pf growth 96h 8.28µM
COc1ccc(C2=NN(c3ccc(C(=O)O)cc3)C(c3ccc(OC)c(OC)c3)C2)cc1 (stereo not given)	none
O=C(CSC1=NCCS1)Nc1ccccc1F	none
CCn1ccnc1CN1CCc2c([nH]c3ccccc23)C1CC(C)C (stereo not given)	Pf growth 48h inconclusive, Pf growth 96h inconclusive
CC1CCC(C(C)C)C(OCC(O)CN2CCN(Cc3ccccc3)CC2)C1 (stereo not given)	Pf growth 48h 11.7µM, Pf growth 96h inconclusive
CCOc1ccccc1CN1CCNC(=O)C1CC(=O)NCc1cc(C)n(C)n1 (stereo not given)	Pf growth 96h 2.08µM
CC(C)Sc1oc(-c2ccco2)nc1S(=O)(=O)c1ccc(F)cc1	Pf growth 48h inconclusive, Pf growth 96h 14.7µM
CCCCCCNC(=O)N[C@H](C(=O)NCCC[C@H]1CN2C(=NC[C@H]2C)N1CCC(c1ccccc1)c1ccccc1)C(C)O (stereo not given in full)	Pf growth 48h 9.3µM, Pf growth 96h 2.9µM (no result: AMA1-RON2 inh)
CCOc1ccc(CCNC(=O)COC(=O)c2ccncc2)cc1OCC	none (no result: Pf growth 48h, Pf growth 96h)
CN(C)c1ccc2c(c1)OC(N)=C(C#N)C2c1cccc(F)c1 (stereo not given)	Pf growth 48h 13µM, Pf growth 96h inconclusive
COc1ccccc1N(CC(=O)NC1CCCC1)S(=O)(=O)c1cccc(C(F)(F)F)c1	Pf growth 48h 13µM, Pf growth 96h inconclusive
COc1ccc(OC)c(CN2CCN(C(=O)c3cccc4ccccc34)CC2)c1	AMA1-RON2 inh inconclusive
O=C(NC(=S)NCCc1ccccc1)c1ccco1	none
CC(C)c1ccc(/C=C2\SC(=S)N(CCC(=O)N3CCCCC3CCO)C2=O)cc1 (stereo not given)	Pf growth 96h 9.28µM
CN1CCN(S(=O)(=O)c2cccc(S(=O)(=O)c3cccc(S(=O)(=O)N4CCN(C)CC4)c3)c2)CC1	none (no result: Pf growth 48h)
O=[N+]([O-])c1ccc(OCC(O)CN(CCO)CCO)cc1 (stereo not given)	none
